Structures can show the parent of a compound that is named as a salt.

For one test, the system named is S. cerevisiae AD1-9 (efflux-pump deficient), vegetative growth in YPD. The experiment in a line: growth sensitivity score (doubling time z-score vs DMSO controls); higher = slower growth, strongly negative scores also mark growth inhibition (complete suppression), active = hit call of the paper. The essentials: (§1)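 Yeast (Saccharomyces cerevisiae BY4741 and AD1-9) was grown in rich medium in microtiter plates from a starting OD600 of 0.065, with optical density read every 15 min over 24 hours. The growth sensitivity score was the difference between compound and solvent-only means, divided by the solvent-only standard deviation. Every experiment had eight solvent-only wells.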
`NC(N)=NC(=O)c1nc(Cl)c(N)nc1N` (stock concentration (mM, diluted 1:100): 8.2): the growth sensitivity score was 4.88 (active).

With `COc1ccc2c(c1)c(CC(=O)O)c(C)n2C(=O)c1ccc(Cl)cc1` [Indomethacin] (stock concentration (mM, diluted 1:100): 10.5), the growth sensitivity score is 0.93 (inactive).

For `O=C(CCCN1CC=C(n2c(=O)[nH]c3ccccc32)CC1)c1ccc(F)cc1` [Droperidol] (stock concentration (mM, diluted 1:100): 10), the growth sensitivity score is -1.57 (inactive).

`C[C@H]1C[C@H]2[C@@H]3CCC4=CC(=O)C=C[C@]4(C)[C@@]3(Cl)[C@@H](O)C[C@]2(C)[C@@]1(O)C(=O)CO` [Beclomethasone] (stock concentration (mM, diluted 1:100): 10): the growth sensitivity score is 2.68 (active).

Turning to `CC(C)c1ccc2oc3nc(N)c(C(=O)O)cc3c(=O)c2c1` [Amlexanox] (stock concentration (mM, diluted 1:100): 10), the growth sensitivity score was 0.42 (inactive).

Turning to `c1cnc(N2CCN(Cc3ccc4c(c3)OCO4)CC2)nc1` [Piribedil] (stock concentration (mM, diluted 1:100): 9.7), the growth sensitivity score was -3.77.

For the molecule `C[C@]12CCC(=O)C=C1CC[C@@H]1[C@@H]2CC[C@@]2(C)[C@H]1CC[C@]2(O)C(=O)CO` [Cortodoxone] (stock concentration (mM, diluted 1:100): 10), the growth sensitivity score is 6.84 (active).

Take `CC[C@H]1OC(=O)[C@H](C)C(=O)[C@H](C)[C@@H](O[C@@H]2O[C@H](C)C[C@H](N(C)C)[C@H]2O)[C@](C)(OC)C[C@@H](C)C(=O)[C@H](C)[C@H]2N(CCCCn3cnc(-c4cccnc4)c3)C(=O)O[C@]12C` [Telithromycin] (stock concentration (mM, diluted 1:100): 10): the growth sensitivity score was 4.79 (active).

In the case of `CC(=O)OCC(=O)NCCCOc1cccc(CN2CCCCC2)c1` [Roxatidine acetate hydrochloride] (stock concentration (mM, diluted 1:100): 9.1), the growth sensitivity score was -0.42 (inactive).

Consider `CCN1CC(CCN2CCOCC2)C(c2ccccc2)(c2ccccc2)C1=O` (configuration not stated) [Doxapram hydrochloride] (stock concentration (mM, diluted 1:100): 10.4), for which the growth sensitivity score is -0.91 (inactive).

A further test deals with S. cerevisiae BY4741 (wild-type), vegetative growth in YPD. The description is as above. The essentials:
as §1
As to `Cc1cn([C@H]2C=C[C@@H](CO)O2)c(=O)[nH]c1=O` [Stavudine] (stock concentration (mM, diluted 1:100): 10), the growth sensitivity score is 0.1 (inactive).

With `CO[C@H]1/C=C/O[C@@]2(C)Oc3c(C)c(O)c4c(c3C2=O)C2=NC3(CCN(CC(C)C)CC3)NC2=C(NC(=O)/C(C)=C\C=C\[C@H](C)[C@H](O)[C@@H](C)[C@@H](O)[C@@H](C)[C@H](OC(C)=O)[C@@H]1C)C4=O` [Rifabutin] (stock concentration (mM, diluted 1:100): 10), the growth sensitivity score was 0.72 (inactive).

For the molecule `CC(=O)[C@]1(O)Cc2c(O)c3c(c(O)c2[C@@H](O[C@H]2C[C@H](N)[C@H](O)[C@H](C)O2)C1)C(=O)c1ccccc1C3=O` [Idarubicin hydrochloride] (stock concentration (mM, diluted 1:100): 9.3), the growth sensitivity score was 128 (active).

With `CCC(=O)NS(=O)(=O)c1ccc(-c2c(-c3ccccc3)noc2C)cc1` [Parecoxib] (stock concentration (mM, diluted 1:100): 9.8), the growth sensitivity score was -0.35 (inactive).

In the case of `Nc1nc(Cl)nc2c1ncn2[C@@H]1O[C@H](CO)[C@@H](O)[C@H]1O` [2-Chloroadenosine] (stock concentration (mM, diluted 1:100): 10), the growth sensitivity score is -1.07 (inactive).

With `CC=CC(=O)N(CC)c1ccccc1C` [Crotamiton] (stock concentration (mM, diluted 1:100): 10.3), the growth sensitivity score is -0.07 (inactive).

Turning to `Cc1onc(-c2ccccc2)c1-c1ccc(S(N)(=O)=O)cc1` [Valdecoxib] (stock concentration (mM, diluted 1:100): 10), the growth sensitivity score is 0.72 (inactive).

As for `Nc1nc(Cl)nc2c1ncn2[C@H]1C[C@H](O)[C@@H](CO)O1` [2-Chloro-2-Deoxyadenosine] (stock concentration (mM, diluted 1:100): 10), the growth sensitivity score was -0.67 (inactive).

In the case of `CCN1CCC[C@H]1CNC(=O)c1cc(S(N)(=O)=O)ccc1OC` [Levosulpiride] (stock concentration (mM, diluted 1:100): 10), the growth sensitivity score is 0.25 (inactive).

On to `Cc1occc(=O)c1O` [Maltol] (stock concentration (mM, diluted 1:100): 10), for which the growth sensitivity score was -0.74 (inactive).

Turning to `C[C@@H]1C[C@H]2[C@@H]3CCC4=CC(=O)C=C[C@]4(C)[C@@]3(F)[C@@H](O)C[C@]2(C)[C@H]1C(=O)CO` [Desoximetasone] (stock concentration (mM, diluted 1:100): 10), the growth sensitivity score is 1.97 (inactive).

As for `CCOC(=O)[C@H](CCc1ccccc1)N[C@@H](C)C(=O)N1[C@H](C(=O)O)C[C@@H]2CCC[C@@H]21` [Ramipril] (stock concentration (mM, diluted 1:100): 10), the growth sensitivity score is -0.9 (inactive).

Consider `O=C1c2c(O)cc(O)cc2OC(c2ccc(O)c(O)c2)C1O` (configuration not stated) [Taxifolin] (stock concentration (mM, diluted 1:100): 10.1), for which the growth sensitivity score was -1.02 (inactive).

Consider `CCOC(=O)[C@@]1(CCCCCCOc2ccc(Cl)cc2)CO1` [Etomoxir] (stock concentration (mM, diluted 1:100): 10), for which the growth sensitivity score was 1.54 (inactive).

Regarding `CN1[C@@H](CC(=O)c2ccccc2)CCC[C@H]1C[C@H](O)c1ccccc1` [Lobeline hydrochloride] (stock concentration (mM, diluted 1:100): 10), the growth sensitivity score is 0.72 (inactive).

As to `Cc1nc2n(c(=O)c1CCN1CCC(c3noc4cc(F)ccc34)CC1)CCCC2` [Risperidone] (stock concentration (mM, diluted 1:100): 10), the growth sensitivity score is -0.68 (inactive).

Regarding `COc1cccc2c1C(=O)c1c(O)c3c(c(O)c1C2=O)C[C@@](O)(C(=O)CO)C[C@@H]3O[C@H]1C[C@H](N)[C@H](O)[C@H](C)O1` [Doxorubicin hydrochloride] (stock concentration (mM, diluted 1:100): 9.4), the growth sensitivity score was 51 (active).

For the molecule `CC[C@H](C)C(=O)O[C@H]1C[C@H](O)C=C2C=C[C@H](C)[C@H](CC[C@@H](O)C[C@@H](O)CC(=O)O)[C@H]21` [Pravastatin sodium] (stock concentration (mM, diluted 1:100): 9.5), the growth sensitivity score was 0.4 (inactive).

As to `COc1cc(OC)c(C(=O)CCCN2CCCC2)c(OC)c1` [Buflomedil hydrochloride] (stock concentration (mM, diluted 1:100): 8.9), the growth sensitivity score is 2.01 (active).

For `O=c1c(O[C@@H]2O[C@H](CO)[C@H](O)[C@H](O)[C@H]2O)c(-c2ccc(O)c(O)c2)oc2cc(O)cc(O)c12` [Hyperoside] (stock concentration (mM, diluted 1:100): 8.8), the growth sensitivity score was -0.31 (inactive).

On to `CCS(=O)(=O)CCn1c([N+](=O)[O-])cnc1C` [Tinidazole] (stock concentration (mM, diluted 1:100): 10), for which the growth sensitivity score is -0.09 (inactive).

As to `O=c1[nH]c(=O)n(C2CCCO2)cc1F` (configuration not stated) [Ftorafur] (stock concentration (mM, diluted 1:100): 10), the growth sensitivity score was 0.14 (inactive).

On to `COc1nc(C)nc(Cl)c1NC1=NCCN1` [Moxonidine hydrochloride] (stock concentration (mM, diluted 1:100): 9.2), for which the growth sensitivity score is 0.19 (inactive).

`CN(CCOc1ccc(CC2SC(=O)NC2=O)cc1)c1ccccn1` (configuration not stated) [Rosigltazone hydrochloride] (stock concentration (mM, diluted 1:100): 8.2): the growth sensitivity score is 2.48 (active).

As for `C[C@@H](c1ncncc1F)[C@](O)(Cn1cncn1)c1ccc(F)cc1F` [Voriconazole] (stock concentration (mM, diluted 1:100): 9.9), the growth sensitivity score was 43.3 (active).

For `O=C1c2cccc3c2[C@H](CCC3)CN1[C@@H]1CN2CCC1CC2` [Palonosetron hydrochloride] (stock concentration (mM, diluted 1:100): 10), the growth sensitivity score is -1.82 (inactive).

Take `COCCCOc1ccnc(C[S+]([O-])c2nc3ccccc3[nH]2)c1C` (configuration not stated) [Rabeprazole] (stock concentration (mM, diluted 1:100): 10.6): the growth sensitivity score was 12.2 (active).

For `NC(N)=NC(=O)c1nc(Cl)c(N)nc1N` (stock concentration (mM, diluted 1:100): 8.2), the growth sensitivity score was 1.27 (inactive).

For `COc1ccc2c(c1)c(CC(=O)O)c(C)n2C(=O)c1ccc(Cl)cc1` [Indomethacin] (stock concentration (mM, diluted 1:100): 10.5), the growth sensitivity score was 0.62 (inactive).

Consider `O=C(CCCN1CC=C(n2c(=O)[nH]c3ccccc32)CC1)c1ccc(F)cc1` [Droperidol] (stock concentration (mM, diluted 1:100): 10), for which the growth sensitivity score was -0.99 (inactive).

For the molecule `C[C@H]1C[C@H]2[C@@H]3CCC4=CC(=O)C=C[C@]4(C)[C@@]3(Cl)[C@@H](O)C[C@]2(C)[C@@]1(O)C(=O)CO` [Beclomethasone] (stock concentration (mM, diluted 1:100): 10), the growth sensitivity score was 0.52 (inactive).

Turning to `CC(C)c1ccc2oc3nc(N)c(C(=O)O)cc3c(=O)c2c1` [Amlexanox] (stock concentration (mM, diluted 1:100): 10), the growth sensitivity score is 1.8 (inactive).

(Values after the supplement of paper PMC3414501.)
